The values that follow come from PubChem BioAssay (NCI).

Molecules are shown by their SMILES. The panel holds about 83,000 compounds, 20% with a hit somewhere; the sample as a whole holds those more often.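 Single-dose data. Exposure time 48 hours. Values below 10 considered active.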 Unmarked numbers belong to inactive results. Active and inactive are the calls of the source.

Common to all, as to test: NCI-60 one-dose screen, 48 h (100 = growth as untreated, 0 = no growth, -100 = all killed)
Common to all, as to details: 10 µM

For assay [1], the system named is T-47D breast.
For assay [2], the system named is BT-549 breast.
The subject of assay [3] is MDA-MB-435 melanoma.
Assay [4] concerns SW-620 colon.
Assay [5] deals with MCF7 breast.
Assay [6] deals with HCC-2998 colon.
The subject of assay [7] is KM12 colon.
For assay [8], the system named is HCT-116 colon.

With `CCCC(C)c1ccc(OCCCCCCN2CCNCC2)cc1` (stereo unspecified), the growth in assay [1] is -12.7% (active); in assay [2], 76.5%; in assay [3] it was 28.9%; in assay [4], -16.6% (active); in assay [5], -23.2% (active); in assay [6], -71.4% (active). The growth in assay [7] was 15.1%.
As to `COc1cc(C2C=C(c3ccc(Cl)cc3)N=C3SC(C)=CN32)cc(OC)c1OC` (stereo unspecified), the growth in assay [1] was 72.2%; in assay [2] it was 88.5%; in assay [3], 72.9%; in assay [4], 94.5%; in assay [5] it was 67.6%; in assay [6] it was 101%.
In the case of `COc1ccc(C2C=C(c3ccc(Cl)cc3)N=C3SC=CN32)c(Br)c1` (stereo unspecified), the growth in assay [1] is 71.8%; in assay [2], 96.7%; in assay [3] it was 69.2%; in assay [4], 91.3%; in assay [5], 75.3%; in assay [8] it was 54%. Moreover, in assay [7], the growth is 62.3%.
For `CCCCCCCCCCCC(c1ccccc1)N(C)C` (stereo unspecified), the growth in assay [1] is 99.7%; in assay [2], 101%; in assay [3], 102%; in assay [4], 95.4%; in assay [5] it was 91.3%; in assay [8], 94.4%. In addition, the growth in assay [7] was 104%.
Turning to `O=C(NCCCl)c1cc(Cl)cc(Cl)c1`, the growth in assay [1] was 93.6%; in assay [2], 105%; in assay [3], 99.9%; in assay [4], 112%; in assay [5], 96.2%; in assay [6], 102%.
Turning to `NCCNc1ccc2cc(-c3nc4ccccc4[nH]3)c(=O)oc2c1`, the growth in assay [1] is 82.2%; in assay [2], 84.9%; in assay [3], 101%; in assay [4], 103%; in assay [5], 80.9%; in assay [6], 97.9%. In assay [7], the growth is 99.8%.
As to `COc1ccc(C2CC(c3ccc(-c4ccccc4)cc3)=NN2c2ccc(S(N)(=O)=O)cc2)cc1` (stereo unspecified), the growth in assay [1] was 52.5%; in assay [2], 98.5%; in assay [3] it was 76%; in assay [4], 81.1%; in assay [5], 58.6%; in assay [8], 56.7%. The growth in assay [7] is 37.5%.
In the case of `Oc1cc(O)c(Br)cc1Br`, the growth in assay [1] was 90.2%; in assay [2] it was 93.8%; in assay [3], 101%; in assay [4], 105%; in assay [5] it was 91.3%; in assay [6], 94.6%. The growth in assay [7] was 101%.
Consider `CCOc1nc(-c2ccccc2)cc2c(O)c(C(=O)N/N=C/c3ccc(OC)cc3)[nH]c(=O)c12`, for which the growth in assay [1] was 80.9%; in assay [2], 123%; in assay [3] it was 113%; in assay [4], 110%; in assay [5] it was 101%; in assay [8] it was 109%. For the same compound, in assay [7], the growth was 107%.
On to `Cc1ccc(-c2cc(-c3cccc(Nc4ccnc5cc(Cl)ccc45)c3)nc3nc(N)[nH]c(=O)c23)cc1`, for which the growth in assay [1] is 35%; in assay [2], 86.4%; in assay [3], 99.8%; in assay [4] it was 95.8%; in assay [5], 72.5%; in assay [8], 91.3%. Moreover, the growth in assay [7] was 70.5%.
Take `CCCCCCOc1ccc(/C=C/C(=O)c2ccc(B(O)O)cc2)cc1`: the growth was 73.9% in assay [1]; 35.2% in assay [2]; 77.1% in assay [3]; 96.8% in assay [4]; 57.5% in assay [5]; 95.6% in assay [6]. For the same compound, the growth in assay [7] is 85.4%.
Regarding `COc1ccc(C2C=C(c3ccc(OC)c(OC)c3)N=C3SC=CN32)c(Br)c1` (stereo unspecified), the growth was 54.7% in assay [1]; 62.5% in assay [2]; 5.29% (active) in assay [3]; 13.4% in assay [4]; 12.7% in assay [5]; -78.2% (active) in assay [8]. In assay [7], the growth was 31.5%.
Turning to `N#CC1C=Cc2c(ccc3ccccc23)N1C(=O)c1ccccc1` (stereo unspecified), the growth was 56.7% in assay [1]; 33.5% in assay [2]; -31.4% (active) in assay [3]; 21.8% in assay [4]; 21.5% in assay [5]; 10.3% in assay [6]. The growth in assay [7] is -6.86% (active).
Regarding `COc1cccc2c1O/C(=C\c1ccc([N+](=O)[O-])s1)C2=O`, the growth in assay [1] was 39.6%; in assay [2], -14.3% (active); in assay [3] it was 48.4%; in assay [4], -28.6% (active); in assay [5] it was 42.8%; in assay [8], -14% (active). In addition, in assay [7], the growth is 18.3%.
Consider `COc1ccc(-c2cc(/C=C3\C(=O)Nc4cc(Cl)ccc43)[nH]n2)cc1`, for which the growth in assay [1] was 47.8%; in assay [2], 63.5%; in assay [3], -36.7% (active); in assay [4], 19.9%; in assay [5], 11.7%; in assay [8] it was 26.2%. The growth in assay [7] was 19.2%.
`COc1ccc2nc(/C=C/c3ccc(N(C)C)cc3)sc2c1`: the growth is 300% in assay [1]; 104% in assay [2]; 90.3% in assay [3]; 93.6% in assay [4]; 96.6% in assay [5]; 105% in assay [8]. Also, the growth in assay [7] is 104%.
With `Cc1ccc(Cl)cc1Nc1nc(C(F)(F)F)ccc1C(=O)N/N=C/c1c(Cl)cccc1Cl`, the growth was -10.9% (active) in assay [1]; 31% in assay [2]; 13.1% in assay [3]; 3.99% (active) in assay [4]; 2.24% (active) in assay [5]; 12.7% in assay [8]. For the same compound, the growth in assay [7] was -15.9% (active).
On to `C#CCNCCCN1C(=O)c2ccc3c4c(ccc(c24)C1=O)C(=O)N(CCCNCC#C)C3=O`, for which the growth in assay [1] was -52.1% (active); in assay [2], -93.8% (active); in assay [3] it was -66.9% (active); in assay [4], -59.8% (active); in assay [5], -72.7% (active); in assay [8] it was -25% (active). For the same compound, the growth in assay [7] was -80.4% (active).
In the case of `O=C(Nc1ccc(OCc2nnc(-c3ccccc3)o2)c(F)c1)Nc1ccc(Cl)c(Cl)c1`, the growth was 33.7% in assay [1]; 79% in assay [2]; 68.8% in assay [3]; 66.3% in assay [4]; 57.7% in assay [5]; 58.5% in assay [6]. In assay [7], the growth was 34.1%.
For `C=C[C@]1(C)C=C2C(=O)[C@@]3(O)OC(=O)[C@@]4(CCCC(C)(C)[C@H]34)[C@@]2(O)CC1`, the growth in assay [1] was -52.8% (active); in assay [2], -93.7% (active); in assay [3], -90.6% (active); in assay [4] it was -42% (active); in assay [5], 0.55% (active); in assay [6] it was -91.3% (active). Besides, the growth in assay [7] was 8.33% (active).
Take `C[C@@H]1C(=O)N(C[C@H](Cc2ccccc2)NC(=O)OCc2ccccc2)[C@]1(Cc1ccccc1)C(=O)OCc1ccccc1`: the growth in assay [1] was 7.82% (active); in assay [2] it was 62.9%; in assay [4], 52.6%; in assay [5], 35%; in assay [8], 32.3%; in assay [6], 71%. Further, the growth in assay [7] was 26.6%.
Turning to `CC(C)(C)c1ccc(OCCCCCCN2CCNCC2)cc1`, the growth is 34.8% in assay [1]; 58.7% in assay [2]; 68.3% in assay [3]; 45.9% in assay [4]; 17.5% in assay [5]; -47.1% (active) in assay [6]. The growth in assay [7] is 51.1%.
On to `O=C(O)c1cc(C(F)(F)F)cc(C(F)(F)F)c1`, for which the growth was 104% in assay [1]; 105% in assay [2]; 104% in assay [3]; 101% in assay [5]; 99.8% in assay [8]; 103% in assay [6]. Further, the growth in assay [7] is 105%.
As to `COc1ccccc1Cn1cc2c(c1-c1ccccc1)CCc1cnoc1-2`, the growth was 29.4% in assay [1]; 46.9% in assay [2]; -21.3% (active) in assay [3]; 16.8% in assay [4]; 19.3% in assay [5]; 81% in assay [6]. The growth in assay [7] is 29.5%.
On to `C=CCOc1ccc2c(c1)CC[C@@H]1[C@@H]2CC[C@]2(C)C(=O)/C(=N/O)C[C@@H]12`, for which the growth is 22.7% in assay [1]; 28.6% in assay [2]; 61.6% in assay [3]; 42.5% in assay [4]; 44.2% in assay [5]; 61.6% in assay [7].
Regarding `CC(C)C[C@H](NC(=O)Cn1ccc2ccccc2c1=O)B(O)O`, the growth in assay [1] was 39.6%; in assay [2], 58.4%; in assay [4], 42.8%; in assay [5] it was 31.4%; in assay [8] it was 32.3%; in assay [6], 72.2%. Besides, in assay [7], the growth was 93.4%.
Take `C/C=C\COc1cc(C)c(Cl)cc1Cl`: the growth in assay [1] is 105%; in assay [2] it was 126%; in assay [4], 96.2%; in assay [5], 98.4%; in assay [8] it was 110%; in assay [6] it was 118%. Further, the growth in assay [7] was 109%.
As to `[O-]c1c[n+](-c2ccc(Cl)cc2)no1`, the growth in assay [1] was 83.5%; in assay [2] it was 107%; in assay [4], 97.5%; in assay [5], 84.9%; in assay [8], 102%; in assay [6], 101%. Also, in assay [7], the growth is 95.8%.
In the case of `CC1(C)CC(OCCCC[P+](c2ccccc2)(c2ccccc2)c2ccccc2)CC(C)(C)N1O`, the growth in assay [1] is -2.14% (active); in assay [2], 17.3%; in assay [3], -57.9% (active); in assay [4], 2.74% (active); in assay [5], -1.61% (active); in assay [7], -51.6% (active).
`CC1=CSC2=NC(c3ccc(Cl)c(Cl)c3)=CC(c3ccc(Cl)cc3)N12` (stereo unspecified): the growth in assay [1] is 21.3%; in assay [2], 7.99% (active); in assay [4], 26.4%; in assay [5], 54.3%; in assay [8], 3.71% (active); in assay [6], 100%. Further, the growth in assay [7] is 56.8%.
For the compound `CNC(=O)c1cc(Oc2ccc(NC(=O)Nc3ccc(Cl)c(C(C)(C)C)c3)c(F)c2)ccn1`, the growth in assay [1] was 20.5%; in assay [2], 47.2%; in assay [3], 29.9%; in assay [4] it was 69.2%; in assay [5] it was 16%; in assay [6], 44.2%. Moreover, the growth in assay [7] was 20.9%.
On to `O=C1/C(=C/c2cccs2)CCC/C1=C\c1cccs1`, for which the growth is 17.8% in assay [1]; 110% in assay [2]; 81.3% in assay [3]; 21.4% in assay [5]; 80.2% in assay [8]; 89.1% in assay [6]. Besides, the growth in assay [7] was 65.6%.
For the compound `CCOC(=O)c1c(C)n(-c2ccc(Cl)cc2)c2ccc(OC(=O)/C=C/c3ccccc3)cc12`, the growth in assay [1] was 82.7%; in assay [2], 82.2%; in assay [4] it was 67%; in assay [5], 59.6%; in assay [8], 90.6%; in assay [6] it was 102%.
As to `COc1cc(CSc2nc3ccc(C)cc3c(=O)n2Cc2ccccc2)cc(OC)c1OC`, the growth in assay [1] was 34.1%; in assay [2] it was 34.8%; in assay [3], -5.84% (active); in assay [4], 25.8%; in assay [5], 18%; in assay [6], 43%. In addition, the growth in assay [7] is 25.3%.
Take `Cc1ccc(-c2cc(C(=O)Nc3ccc(S(=O)(=O)N4CCCCC4)cc3)[nH]n2)c(O)c1`: the growth is 33.8% in assay [1]; 67.4% in assay [2]; 61.3% in assay [3]; 46.8% in assay [5]; 43.5% in assay [8]; 45.1% in assay [7].
With `CCCCCCCCCCCCCCCCCBr`, the growth is 95.6% in assay [1]; 112% in assay [2]; 99.6% in assay [3]; 107% in assay [4]; 101% in assay [5]; 96.2% in assay [6]. Also, the growth in assay [7] was 113%.
